Laboratory results published in PubChem BioAssay.
“And” between values parts separate entries of the source, which are not always exact repeats. Identical values can stand only once. Results filed as inconclusive are left out. Values without a mark were called inactive. The source made the active and inactive calls.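 How the source made its calls, unless noted: active means GFP response, as percent of the DMSO control, above the screen-wide mean plus 3 SD, about 139; inconclusive means no response measured because the compound's own fluorescence interfered; inactive means the rest.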

Test: rapamycin-like changes in RPL19A-GFP expression – cell-based, S. cerevisiae, multiplex flow cytometry, primary screen (AID 1862; in the data active means percent of DMSO control GFP below about 86%;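 further: lower values mimic rapamycin by blocking the RPL19A rise seen in DMSO cells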)
Conditions: S. cerevisiae RPL19A-GFP strain, flow cytometry fluorescence, 3 h; at 10 µM; stronger effect = lower value

| SMILES | percent of DMSO control GFP |
| --- | --- |
| O=C(Cc1ccccc1[N+](=O)[O-])NCc1ccncc1 | 101% |
| Cn1nc(-c2ccc(Cl)cc2)nc2c(=O)n(C)c(=O)nc1-2 | 74.2% (active) |
| O=C(O)CCCCCNC(=O)Nc1ccc2c(c1)OCCO2 | 101% |
| COc1ccc(S(N)(=O)=O)cc1C(N)=O | 100% |
| Cc1occc(=O)c1O | 92.4% |
| C[C@]12CCC3C(CC=C4C[C@@H](O)CC[C@@]43C)C1CCC2[C@]1(C)CCC(=O)O1 (stereo partly drawn) | 102% |
| CC(=O)N(CCC1(c2ccc(C)cc2)CCOC(C(C)C)C1)Cc1ccco1 (stereo not drawn) | 93.9% |
| O=C(CCc1ccccc1)Nc1ccccc1C(F)(F)F | 103% |
| CN(C)C(=O)Oc1cccc([N+](C)(C)C)c1 | 95.7% and 98.8% |
| CCOc1ccc(C(NC(C)=O)c2ccc(OC)c(OC)c2)cc1 (stereo not drawn) | 99.8% |
| COc1ccccc1N=CC1=C(O)CC(c2ccccc2)CC1=O (stereo not drawn) | 92.6% |
| O=C1CC(c2ccc(O)cc2)Oc2cc(O)cc(O)c21 (stereo not drawn) | 107% |
| O=C(NCCO)c1ccc(Cl)c(Cl)c1 | 103% |
| N/C(Cc1ccc(Cl)cc1Cl)=N\OC(=O)c1ccc(Br)o1 | 93.5% |
| CC1=NN(C(=O)c2ccc(Br)cc2)C(O)(c2ccccc2)C1 (stereo not drawn) | 100% |
| Clc1cc(-c2ccc(/C=N/n3cnnc3)o2)ccc1Br | 100% |
| O=c1oc2c(CN3CCCCC3)c(O)ccc2c2c1CCCCC2 | 102% |
| Cc1ccc(-c2nnc(-c3ccc4c(c3)OCO4)o2)cc1 | 103% |
| CC1(C)CC(=O)c2cn3c(nc2C1)nc1ccccc13 | 102% |
| COc1ccc(C(=O)N2c3cc4c(cc3C(C)=CC2(C)C)OCO4)cc1 | 97.8% |

| SMILES | percent of DMSO control GFP |
| --- | --- |
| CCc1oc2ccccc2c1C(=O)c1cc(Br)c(O)c(Br)c1 | 92.2% |
| Cc1oc2cc(O)cc(O)c2c(=O)c1-c1ccc2c(c1)OCCCO2 | 95.6% |
| CCCC(=O)Nc1ncnc2c1ncn2[C@@H]1O[C@@H]2COP(=O)(O)O[C@H]2[C@H]1OC(=O)CCC | 97.7% |
| O=C(Cc1ccccc1)NCC(=O)OCC(=O)c1ccccc1Cl | 98.3% |
| CC/C(=C(\c1ccc(O)cc1)c1ccc(OCCN(C)C)cc1)c1ccccc1 | 107% |
| CC(C)(C)C(=O)Nc1cccc(OC(F)(F)C(F)Cl)c1 (stereo not drawn) | 105% |
| Cc1ccc(/C(=C\CN2CCCC2)c2ccccn2)cc1 | 107% |
| CC(C)(C)c1ccc(/C=C/C(=O)N2CCCCC2)cc1 | 96.1% |
| Cn1c(=O)[nH]c(=O)c2c1nc(NCc1ccco1)n2CCCc1ccccc1 | 101% |
| CN(C)CCOC(=O)C(c1ccccc1)C1(O)CCCC1 (stereo not drawn) | 92% |
| COc1ccccc1C(=O)Oc1ccc2c(c1)O/C(=C\c1ccncc1)C2=O | 94.7% |
| CC(=O)CCCCn1c(=O)c2c(ncn2C)n(C)c1=O | 103% |
| CS(=O)c1ccccc1O (stereo not drawn) | 103% |
| COc1cccc(OCc2nnc(-c3cccs3)o2)c1 | 103% |
| CCOC(=O)C(=O)N1CCN(c2ccccc2OC)CC1 | 97.9% |
| COc1ccc(CCN2C(=O)CSC2c2ccc(OC)c(OC)c2)cc1OC (stereo not drawn) | 102% |
| CCCCCCCC(=O)OCC(O)CO (stereo not drawn) | 108% |
| CN1CCN(C2=Nc3ccccc3Oc3ccc(Cl)cc32)CC1 | 101% |
| Cc1ccc(CN2CCN(CCCc3ccccc3)CC2CCO)cc1 (stereo not drawn) | 103% |

Test: TOR pathway GLN3 branch reporter MEP2-GFP changes – S. cerevisiae, multiplex flow cytometry, primary screen (AID 1867);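 further: median GFP channel fluorescence of barcode-gated MEP2-GFP cells measured by flow cytometry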
Conditions: S. cerevisiae MEP2-GFP strain, 3 h, at 10 µM, stronger effect = higher value, 100% means same as DMSO wells

| SMILES | GFP response vs DMSO |
| --- | --- |
| O=C(Cc1ccccc1[N+](=O)[O-])NCc1ccncc1 | 101% |
| Cn1nc(-c2ccc(Cl)cc2)nc2c(=O)n(C)c(=O)nc1-2 | 138% |
| O=C(O)CCCCCNC(=O)Nc1ccc2c(c1)OCCO2 | 115% |
| COc1ccc(S(N)(=O)=O)cc1C(N)=O | 105% |
| Cc1occc(=O)c1O | 112% |
| C[C@]12CCC3C(CC=C4C[C@@H](O)CC[C@@]43C)C1CCC2[C@]1(C)CCC(=O)O1 (stereo partly drawn) | 97.4% |
| CC(=O)N(CCC1(c2ccc(C)cc2)CCOC(C(C)C)C1)Cc1ccco1 (stereo not drawn) | 108% |
| O=C(CCc1ccccc1)Nc1ccccc1C(F)(F)F | 105% |
| CN(C)C(=O)Oc1cccc([N+](C)(C)C)c1 | 104% and 109% |
| CCOc1ccc(C(NC(C)=O)c2ccc(OC)c(OC)c2)cc1 (stereo not drawn) | 104% |
| COc1ccccc1N=CC1=C(O)CC(c2ccccc2)CC1=O (stereo not drawn) | 111% |
| O=C1CC(c2ccc(O)cc2)Oc2cc(O)cc(O)c21 (stereo not drawn) | 99.3% |
| O=C(NCCO)c1ccc(Cl)c(Cl)c1 | 104% |
| N/C(Cc1ccc(Cl)cc1Cl)=N\OC(=O)c1ccc(Br)o1 | 128% |
| CC1=NN(C(=O)c2ccc(Br)cc2)C(O)(c2ccccc2)C1 (stereo not drawn) | 96.6% |
| Clc1cc(-c2ccc(/C=N/n3cnnc3)o2)ccc1Br | 103% |
| O=c1oc2c(CN3CCCCC3)c(O)ccc2c2c1CCCCC2 | 102% |
| Cc1ccc(-c2nnc(-c3ccc4c(c3)OCO4)o2)cc1 | 106% |
| CC1(C)CC(=O)c2cn3c(nc2C1)nc1ccccc13 | 97.7% |
| COc1ccc(C(=O)N2c3cc4c(cc3C(C)=CC2(C)C)OCO4)cc1 | 103% |

| SMILES | GFP response vs DMSO |
| --- | --- |
| CCc1oc2ccccc2c1C(=O)c1cc(Br)c(O)c(Br)c1 | 117% |
| Cc1oc2cc(O)cc(O)c2c(=O)c1-c1ccc2c(c1)OCCCO2 | 103% |
| CCCC(=O)Nc1ncnc2c1ncn2[C@@H]1O[C@@H]2COP(=O)(O)O[C@H]2[C@H]1OC(=O)CCC | 130% |
| O=C(Cc1ccccc1)NCC(=O)OCC(=O)c1ccccc1Cl | 112% |
| CC/C(=C(\c1ccc(O)cc1)c1ccc(OCCN(C)C)cc1)c1ccccc1 | 108% |
| CC(C)(C)C(=O)Nc1cccc(OC(F)(F)C(F)Cl)c1 (stereo not drawn) | 106% |
| Cc1ccc(/C(=C\CN2CCCC2)c2ccccn2)cc1 | 104% |
| CC(C)(C)c1ccc(/C=C/C(=O)N2CCCCC2)cc1 | 103% |
| Cn1c(=O)[nH]c(=O)c2c1nc(NCc1ccco1)n2CCCc1ccccc1 | 101% |
| CN(C)CCOC(=O)C(c1ccccc1)C1(O)CCCC1 (stereo not drawn) | 137% |
| COc1ccccc1C(=O)Oc1ccc2c(c1)O/C(=C\c1ccncc1)C2=O | 105% |
| CC(=O)CCCCn1c(=O)c2c(ncn2C)n(C)c1=O | 96.2% |
| CS(=O)c1ccccc1O (stereo not drawn) | 98.8% |
| COc1cccc(OCc2nnc(-c3cccs3)o2)c1 | 105% |
| CCOC(=O)C(=O)N1CCN(c2ccccc2OC)CC1 | 112% |
| COc1ccc(CCN2C(=O)CSC2c2ccc(OC)c(OC)c2)cc1OC (stereo not drawn) | 118% |
| CCCCCCCC(=O)OCC(O)CO (stereo not drawn) | 103% |
| CN1CCN(C2=Nc3ccccc3Oc3ccc(Cl)cc32)CC1 | 115% |
| Cc1ccc(CN2CCN(CCCc3ccccc3)CC2CCO)cc1 (stereo not drawn) | 104% |
